Compound activity: PubChem, The Scripps Research Institute Molecular Screening Center
GPR151 ag = human GPR151 activation; activation, % at 11.2 µM; PathHunter beta-arrestin GPR151 cells, luminescence; AID 1508602; Q8TDV0; 650,000 tested, 1% active; in the data active = activation above about 4.9%;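 also: 0% = median of compound wells and 100% = cells with positive control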
FBW7 activator = activators of human E3 ligase FBW7; Q969H0; AlphaScreen FBW7–phospho-cyclin E peptide binding, activator screen; normalized activity (activation), % at 26.1 µM; 650,000 tested, 0.13% active; AID 1259310; in the data active = normalized activity above about 1.9%;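 also: purified mutant Fbw7 with reduced substrate affinity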
MITF inh = blocks human microphthalmia-associated transcription factor; O75030; AlphaScreen MITF homodimerization, bead proximity signal; inhibition, % at 2.6 µM; 650,000 tested, 0.91% active; AID 1259374; in the data active = inhibition above about 50%;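 also: 0% = vehicle wells with protein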
TEAD-YAP inh = TEAD-YAP interaction inhibition; HEK-TIYL cells, TEAD-Gal4/YAP UAS-luciferase luminescence; inhibition, % at 9.12 µM; 640,000 tested, 1.4% active; in the data active = inhibition above about 32%;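 also: 0% = median of test compound wells and 100% = reference inhibitor wells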
GPR151 conf act = confirmation of human GPR151 activators | GPR151 PathHunter beta-arrestin cells, luminescence, 90 min; % of EA-reagent control over plate median | AID 1508609 | activation, % at 11.2 µM | 6,700 tested, under 10 active | shares compounds with GPR151 ag;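 active = mean percent activation across replicates above the confirmation screen cutoff of 4.91%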
GPR119 ag = GPR119 activation, counter-screen for GPR151 activators; shares compounds with GPR151 ag; GPR119 PathHunter beta-arrestin cells, luminescence, 90 min; 0 = compound-well median, 100 = enzyme-acceptor control; activation, % at 11.2 µM; 6,700 tested, 0.3% active;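 active = mean percent activation in the counterscreen above 29.09%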;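 also: counterscreen on off-target GPR119 to flag nonselective hits from the GPR151 activator screen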
Target sequence (Q8TDV5 whole entry, looked up): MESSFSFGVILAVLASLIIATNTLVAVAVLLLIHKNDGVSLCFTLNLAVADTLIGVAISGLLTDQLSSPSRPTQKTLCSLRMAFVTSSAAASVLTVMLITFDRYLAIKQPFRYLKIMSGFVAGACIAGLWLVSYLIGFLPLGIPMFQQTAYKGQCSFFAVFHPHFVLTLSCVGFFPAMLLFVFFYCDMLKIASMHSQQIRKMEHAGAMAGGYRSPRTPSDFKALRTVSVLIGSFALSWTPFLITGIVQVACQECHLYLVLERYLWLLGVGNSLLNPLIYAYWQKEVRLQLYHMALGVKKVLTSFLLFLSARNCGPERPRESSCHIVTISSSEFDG
* = called active by the depositor. Sampled rows, rich in hits. Any-hit rate of the full collection: about 3.4%.

How did Cc1nnc(CN(C)Cc2cn[nH]c2-c2ccc(C)c(C)c2)o1 do in these assays?
GPR151 ag: 6.7*; FBW7 activator: 0; MITF inh: 10; TEAD-YAP inh: -18; GPR151 conf act: 0; GPR119 ag: 6

How did COc1ccc(C2Oc3ccc(Cl)cc3C3CC(c4cccs4)=NN32)cc1 (centres undefined) do in these assays?
GPR151 ag: -1; FBW7 activator: 0; MITF inh: 2; TEAD-YAP inh: -59

What do the screens show for `O=C(O)CCCNC(=O)Cc1c[nH]c2ccccc12`?
GPR151 ag: 1; FBW7 activator: 0; MITF inh: -7; TEAD-YAP inh: -5

What do the screens show for `CC(C)N(CCNc1nc(Nc2ccccn2)nc2c1ncn2C1CCCCC1)C(C)C`?
GPR151 ag: 6.4*; FBW7 activator: 0; MITF inh: 2; TEAD-YAP inh: 16; GPR151 conf act: 0; GPR119 ag: -13

How did c1cc(-n2cnc3c(Nc4ccc5c(c4)OCO5)nc(NCc4ccc5c(c4)OCO5)nc32)cs1 do in these assays?
GPR151 ag: -1; FBW7 activator: 0; MITF inh: 1; TEAD-YAP inh: -47

What do the screens show for `Cc1cccc(CSc2nc(=O)n3ccccc3n2)c1`?
GPR151 ag: 5.2*; FBW7 activator: 0; MITF inh: -7; TEAD-YAP inh: -10; GPR151 conf act: -1; GPR119 ag: 0

What do the screens show for `O=C(/C=C/c1cccs1)Nc1cccc2c1C(=O)NC2=O`?
GPR151 ag: -1; FBW7 activator: 0; MITF inh: 8; TEAD-YAP inh: -16

How did CCn1c(C2COc3ccccc3O2)nc2ccc(-c3ccncc3)cc21 (centres undefined) do in these assays?
GPR151 ag: -1; FBW7 activator: 0; MITF inh: 24; TEAD-YAP inh: -15

Results for COc1ccc(N2Cc3ccc(C(=O)NN)cc3C2)cc1 ?
GPR151 ag: 0; FBW7 activator: 0; MITF inh: 26; TEAD-YAP inh: -35

Results for CN(C)c1nc2cc(F)ccc2cc1CN(Cc1ccco1)C(=O)c1cn2ccccc2n1 ?
GPR151 ag: 15*; FBW7 activator: 0; MITF inh: 0; TEAD-YAP inh: 2; GPR151 conf act: 0; GPR119 ag: 7

How did CC(=O)Nc1ccccc1NC(=O)CN(C)S(=O)(=O)c1ccc(C)cc1 do in these assays?
GPR151 ag: -2; FBW7 activator: 0; MITF inh: 19; TEAD-YAP inh: 1

What do the screens show for `O=C(CC1CC1)N1CCC2(CC1)OCc1cc(Cl)ccc1O2`?
GPR151 ag: 1; FBW7 activator: 0; MITF inh: -16; TEAD-YAP inh: 3

What do the screens show for `CCOCCOC(=O)c1ccc(NC(=O)COc2ccccc2)cc1`?
GPR151 ag: 5.0*; FBW7 activator: 0; MITF inh: -6; TEAD-YAP inh: 9; GPR151 conf act: -1; GPR119 ag: -12

Results for Cc1cccc(-c2nc(CS(=O)CC(=O)N3CCCC3)c(C)o2)c1 (centres undefined) ?
GPR151 ag: 8.2*; FBW7 activator: 0; MITF inh: 14; TEAD-YAP inh: 7; GPR151 conf act: -2; GPR119 ag: -13

How did COCCNCCCCOc1ccc(C)cc1[N+](=O)[O-] do in these assays?
GPR151 ag: -1; FBW7 activator: 0; MITF inh: 17; TEAD-YAP inh: -3

What do the screens show for `COc1ccc(C2=N/C(=C/c3cccc(OC)c3OC)C(=O)O2)cc1Br`?
GPR151 ag: 5.0*; FBW7 activator: 0; MITF inh: 8; TEAD-YAP inh: -2; GPR151 conf act: -1; GPR119 ag: 1

What do the screens show for `Cn1nccc1Nc1nc(C(=O)NCc2ccccc2)cs1`?
GPR151 ag: -1; FBW7 activator: 0; MITF inh: 5; TEAD-YAP inh: -3

What do the screens show for `CN(CC1COc2ccccc2O1)c1nnnn1-c1ccccc1` (centres undefined)?
GPR151 ag: 0; FBW7 activator: 0; MITF inh: 2; TEAD-YAP inh: 3

Results for CC(=O)c1ccc(OCCCN2CCN(C)CC2)cc1 ?
GPR151 ag: 0; FBW7 activator: 0; MITF inh: 37; TEAD-YAP inh: 1

What do the screens show for `CCOc1cc(/C=N/NC(=O)c2cc(-c3ccc(C)o3)[nH]n2)ccc1O`?
GPR151 ag: 7.0*; FBW7 activator: 0; MITF inh: 15; TEAD-YAP inh: 21; GPR151 conf act: 0; GPR119 ag: -8

What do the screens show for `CN(C)c1ccc(NC(=O)CCN2C(=O)C3C4C=CC(C4)C3C2=O)cc1` (centres undefined)?
GPR151 ag: 5.2*; FBW7 activator: 0; MITF inh: -1; TEAD-YAP inh: -15; GPR151 conf act: 0; GPR119 ag: -14

Results for COc1ccc(OC)c(CN2CCN(S(=O)(=O)c3ccccc3)CC2)c1 ?
GPR151 ag: -1; FBW7 activator: 0; MITF inh: 14; TEAD-YAP inh: -4

Results for CC/C=C\C/C=C\C/C=C\CCCCCCCC(=O)OCC ?
GPR151 ag: -2; MITF inh: -9

How did CC(C)c1ccc(-c2cc(C(=O)NC3CCN(Cc4ccccc4)CC3)c3ccccc3n2)cc1 do in these assays?
GPR151 ag: 2; FBW7 activator: 0; MITF inh: 11; TEAD-YAP inh: -5

Results for Cc1nn(Cc2ccccc2)c(Cl)c1/C=N/Nc1ccc(S(N)(=O)=O)cc1[N+](=O)[O-] ?
GPR151 ag: 5.2*; FBW7 activator: 0; MITF inh: 9; TEAD-YAP inh: 10; GPR151 conf act: 1; GPR119 ag: 3

What do the screens show for `C/C(=N\OC(=O)C1CCCCC1)c1nccs1`?
GPR151 ag: -1; FBW7 activator: 0; MITF inh: -2; TEAD-YAP inh: -3

How did C/C(=N\NC(=O)c1ccccc1O)c1ccc(-n2cnnn2)cc1 do in these assays?
GPR151 ag: -1; FBW7 activator: 0; MITF inh: 18; TEAD-YAP inh: -67

Results for [O-]/[N+](=C\c1ccncc1)c1ccc(Cl)cc1 ?
GPR151 ag: 5.2*; FBW7 activator: 0; MITF inh: -1; TEAD-YAP inh: 5; GPR151 conf act: 2; GPR119 ag: 13
